Data from article PMC7862700, “An all-to-all approach to the identification of sequence-specific readers for epigenetic DNA modifications on cytosine”.

Key:
Assay in all cases: DAPPL (digital affinity profiling via proximity ligation, sequencing); 10 mM Tris-HCl pH 7.5, 50 mM NaCl, 1 mM DTT, 4% glycerol, room temperature, 30 min; GST-TFs on glutathione beads, 16-mer random dsDNA library, 0.1% formaldehyde crosslink after washing; high values mean tight binding
FLI1 = target: T1, FLI1 (Homo sapiens, UniProt Q01543 1-452); conditions: protein: recombinant; tags: N-terminal GST; dsDNA, one strand shown
T1 sequence: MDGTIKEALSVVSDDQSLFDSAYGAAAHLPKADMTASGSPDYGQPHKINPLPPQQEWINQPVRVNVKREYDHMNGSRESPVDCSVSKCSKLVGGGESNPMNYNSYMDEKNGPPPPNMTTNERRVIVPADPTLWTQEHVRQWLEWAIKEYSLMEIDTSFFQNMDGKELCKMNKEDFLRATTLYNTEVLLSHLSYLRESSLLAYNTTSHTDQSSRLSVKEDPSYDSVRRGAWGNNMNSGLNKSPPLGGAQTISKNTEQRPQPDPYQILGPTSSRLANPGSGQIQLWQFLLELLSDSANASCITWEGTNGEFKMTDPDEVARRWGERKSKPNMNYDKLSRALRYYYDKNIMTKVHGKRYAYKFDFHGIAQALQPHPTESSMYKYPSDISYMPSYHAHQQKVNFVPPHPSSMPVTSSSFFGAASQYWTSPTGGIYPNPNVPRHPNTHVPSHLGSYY
Outline: (§1)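 A tag-only sample was pooled with DNA-barcoded human transcription factors that had been expressed in yeast as GST fusions and captured on glutathione beads. The pools were incubated for 30 min at room temperature with 200 nmole of a random double-stranded 16-mer DNA library in Tris/NaCl/DTT/glycerol buffer, then washed, crosslinked with 0.1% formaldehyde, proximity-ligated (BsaI/T4 ligase, 1 h, 37 °C), PCR-amplified and sequenced on an Illumina NextSeq500. Binding signal is each hexamer's read frequency for a factor divided by its frequency for the tag-only sample.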

ELK1 = target: T2, ELK1 (Homo sapiens, UniProt P19419 1-428); conditions: protein: recombinant; tags: N-terminal GST; dsDNA, one strand shown
T2 sequence: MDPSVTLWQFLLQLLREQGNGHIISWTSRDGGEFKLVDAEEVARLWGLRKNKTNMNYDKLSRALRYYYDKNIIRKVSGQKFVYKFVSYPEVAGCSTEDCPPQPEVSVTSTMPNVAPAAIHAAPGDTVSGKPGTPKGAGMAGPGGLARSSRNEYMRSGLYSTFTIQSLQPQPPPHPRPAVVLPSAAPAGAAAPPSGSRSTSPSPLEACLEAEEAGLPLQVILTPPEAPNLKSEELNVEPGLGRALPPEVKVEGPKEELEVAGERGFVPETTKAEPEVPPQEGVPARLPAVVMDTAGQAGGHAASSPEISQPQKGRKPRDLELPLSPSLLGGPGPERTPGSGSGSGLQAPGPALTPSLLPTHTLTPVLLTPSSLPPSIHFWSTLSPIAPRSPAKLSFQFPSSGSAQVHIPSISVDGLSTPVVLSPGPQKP
Outline: as §1

GABPA = target: T3, GABPA (Homo sapiens, UniProt Q06546 1-454); conditions: protein: recombinant; tags: N-terminal GST; dsDNA, one strand shown
T3 sequence: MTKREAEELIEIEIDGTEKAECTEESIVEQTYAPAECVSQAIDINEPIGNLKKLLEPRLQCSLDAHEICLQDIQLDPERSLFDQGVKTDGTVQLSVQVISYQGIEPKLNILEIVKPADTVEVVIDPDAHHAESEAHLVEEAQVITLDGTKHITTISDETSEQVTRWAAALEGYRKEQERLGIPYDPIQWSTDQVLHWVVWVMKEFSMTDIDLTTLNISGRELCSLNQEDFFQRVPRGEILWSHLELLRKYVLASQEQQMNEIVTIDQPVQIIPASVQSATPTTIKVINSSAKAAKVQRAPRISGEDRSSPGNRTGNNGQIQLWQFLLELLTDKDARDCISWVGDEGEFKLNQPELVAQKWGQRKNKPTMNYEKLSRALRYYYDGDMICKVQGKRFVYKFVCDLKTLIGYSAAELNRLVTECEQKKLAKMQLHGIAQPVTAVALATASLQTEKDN
Outline: as §1

ERG = target: T4, ERG (Homo sapiens, UniProt P11308 1-479); conditions: protein: recombinant; tags: N-terminal GST; dsDNA, one strand shown
T4 sequence: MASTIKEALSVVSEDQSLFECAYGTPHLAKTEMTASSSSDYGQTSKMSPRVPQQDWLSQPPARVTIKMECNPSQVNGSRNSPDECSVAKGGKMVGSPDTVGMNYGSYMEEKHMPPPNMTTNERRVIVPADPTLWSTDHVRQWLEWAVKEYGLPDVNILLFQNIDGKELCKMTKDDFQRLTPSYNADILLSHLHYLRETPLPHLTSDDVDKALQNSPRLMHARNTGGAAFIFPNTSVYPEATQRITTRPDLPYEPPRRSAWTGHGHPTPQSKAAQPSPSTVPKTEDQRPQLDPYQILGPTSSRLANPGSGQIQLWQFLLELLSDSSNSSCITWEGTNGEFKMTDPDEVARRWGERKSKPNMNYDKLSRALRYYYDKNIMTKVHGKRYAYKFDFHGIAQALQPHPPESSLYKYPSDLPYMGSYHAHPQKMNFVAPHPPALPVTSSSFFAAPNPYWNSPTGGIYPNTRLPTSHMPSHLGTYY
Outline: as §1

ELF1 = ELF1 (Homo sapiens, UniProt P32519 1-619); conditions: protein: recombinant; tags: N-terminal GST; dsDNA, one strand shown
ELF1, sequence (P32519 whole entry): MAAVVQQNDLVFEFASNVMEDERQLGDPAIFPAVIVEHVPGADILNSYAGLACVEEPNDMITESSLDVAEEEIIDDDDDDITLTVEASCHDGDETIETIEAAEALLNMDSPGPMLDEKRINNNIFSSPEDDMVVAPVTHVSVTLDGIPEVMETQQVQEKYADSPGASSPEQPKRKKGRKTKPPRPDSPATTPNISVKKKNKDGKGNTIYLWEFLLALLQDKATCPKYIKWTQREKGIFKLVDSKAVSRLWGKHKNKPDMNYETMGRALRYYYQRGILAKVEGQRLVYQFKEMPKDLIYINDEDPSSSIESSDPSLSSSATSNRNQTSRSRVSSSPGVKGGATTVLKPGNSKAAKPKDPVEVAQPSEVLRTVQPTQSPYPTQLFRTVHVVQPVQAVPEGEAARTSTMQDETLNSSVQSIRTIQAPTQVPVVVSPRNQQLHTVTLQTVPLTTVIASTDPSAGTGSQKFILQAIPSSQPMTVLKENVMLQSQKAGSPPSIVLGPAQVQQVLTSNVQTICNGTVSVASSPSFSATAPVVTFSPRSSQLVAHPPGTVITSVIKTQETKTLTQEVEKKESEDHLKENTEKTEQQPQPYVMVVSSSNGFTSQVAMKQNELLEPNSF
Outline: as §1

EHF = target: T5, EHF (Homo sapiens, UniProt Q9NZC4 1-300); conditions: protein: recombinant; tags: N-terminal GST; dsDNA, one strand shown
T5 sequence: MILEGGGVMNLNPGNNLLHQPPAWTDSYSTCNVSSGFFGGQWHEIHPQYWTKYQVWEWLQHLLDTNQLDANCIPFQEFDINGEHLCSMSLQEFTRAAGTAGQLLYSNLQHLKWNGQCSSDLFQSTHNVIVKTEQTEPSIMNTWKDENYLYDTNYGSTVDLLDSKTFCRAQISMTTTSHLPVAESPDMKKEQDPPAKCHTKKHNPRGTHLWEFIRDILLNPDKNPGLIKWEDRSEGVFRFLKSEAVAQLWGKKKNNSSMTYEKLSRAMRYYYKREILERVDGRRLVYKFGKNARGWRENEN
Outline: as §1

SPI1 = SPI1 (Homo sapiens, UniProt P17947 1-270); conditions: protein: recombinant; tags: N-terminal GST; dsDNA, one strand shown
Outline: as §1

SPIB = SPIB (Homo sapiens, UniProt Q01892 1-262); conditions: protein: recombinant; tags: N-terminal GST; dsDNA, one strand shown
SPIB, sequence (Q01892 whole entry): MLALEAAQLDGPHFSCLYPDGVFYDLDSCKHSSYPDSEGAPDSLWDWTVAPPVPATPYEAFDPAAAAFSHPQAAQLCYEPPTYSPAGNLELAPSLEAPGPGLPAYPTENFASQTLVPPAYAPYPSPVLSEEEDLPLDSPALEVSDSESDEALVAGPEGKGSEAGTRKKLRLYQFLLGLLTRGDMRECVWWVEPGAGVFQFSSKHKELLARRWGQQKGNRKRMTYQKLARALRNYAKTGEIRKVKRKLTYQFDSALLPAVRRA
Outline: as §1

ELK3 = target: T6, ELK3 (Homo sapiens, UniProt P41970 1-407); conditions: protein: recombinant; tags: N-terminal GST; dsDNA, one strand shown
T6 sequence: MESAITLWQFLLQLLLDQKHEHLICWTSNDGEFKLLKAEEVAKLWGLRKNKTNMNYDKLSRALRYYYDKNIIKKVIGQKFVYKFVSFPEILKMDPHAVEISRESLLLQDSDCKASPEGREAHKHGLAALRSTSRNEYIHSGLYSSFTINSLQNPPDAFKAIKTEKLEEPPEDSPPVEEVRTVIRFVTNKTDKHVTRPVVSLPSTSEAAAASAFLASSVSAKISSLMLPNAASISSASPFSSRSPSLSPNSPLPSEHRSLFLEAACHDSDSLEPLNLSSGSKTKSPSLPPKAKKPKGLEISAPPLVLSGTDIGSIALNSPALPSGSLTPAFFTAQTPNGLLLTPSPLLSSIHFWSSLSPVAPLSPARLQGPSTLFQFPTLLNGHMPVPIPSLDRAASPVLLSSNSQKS
Outline: as §1

FEV = target: T7, FEV (Homo sapiens, UniProt Q99581 1-238); conditions: protein: recombinant; tags: N-terminal GST; dsDNA, one strand shown
T7 sequence: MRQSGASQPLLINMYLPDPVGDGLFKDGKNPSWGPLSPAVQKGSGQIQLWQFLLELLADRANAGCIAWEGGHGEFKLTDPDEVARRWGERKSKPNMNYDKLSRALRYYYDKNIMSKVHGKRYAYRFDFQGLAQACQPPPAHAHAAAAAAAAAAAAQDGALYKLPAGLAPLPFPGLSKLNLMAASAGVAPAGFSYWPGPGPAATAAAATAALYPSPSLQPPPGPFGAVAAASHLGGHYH
Outline: as §1

ETV5 = ETV5 (Homo sapiens, UniProt P41161 1-510); conditions: protein: recombinant; tags: N-terminal GST; dsDNA, one strand shown
ETV5, sequence (P41161 whole entry): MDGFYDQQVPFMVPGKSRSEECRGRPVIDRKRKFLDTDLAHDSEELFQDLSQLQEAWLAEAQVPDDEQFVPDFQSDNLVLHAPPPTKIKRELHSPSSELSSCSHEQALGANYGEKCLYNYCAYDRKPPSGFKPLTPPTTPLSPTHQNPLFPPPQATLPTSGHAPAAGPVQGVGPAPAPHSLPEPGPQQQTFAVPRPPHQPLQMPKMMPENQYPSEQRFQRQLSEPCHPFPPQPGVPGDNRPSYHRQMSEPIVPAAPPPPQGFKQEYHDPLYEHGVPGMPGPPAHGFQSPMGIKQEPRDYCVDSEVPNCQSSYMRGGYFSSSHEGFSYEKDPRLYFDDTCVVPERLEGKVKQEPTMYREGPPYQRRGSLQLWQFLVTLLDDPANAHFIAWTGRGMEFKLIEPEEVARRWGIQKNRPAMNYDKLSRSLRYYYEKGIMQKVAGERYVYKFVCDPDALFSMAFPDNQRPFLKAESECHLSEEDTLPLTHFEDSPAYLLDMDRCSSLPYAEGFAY
Outline: as §1

HSF1 = HSF1 (Homo sapiens, UniProt Q00613 1-529); conditions: protein: recombinant; tags: N-terminal GST; chain copies: 3; dsDNA, one strand shown
HSF1, sequence (Q00613 whole entry): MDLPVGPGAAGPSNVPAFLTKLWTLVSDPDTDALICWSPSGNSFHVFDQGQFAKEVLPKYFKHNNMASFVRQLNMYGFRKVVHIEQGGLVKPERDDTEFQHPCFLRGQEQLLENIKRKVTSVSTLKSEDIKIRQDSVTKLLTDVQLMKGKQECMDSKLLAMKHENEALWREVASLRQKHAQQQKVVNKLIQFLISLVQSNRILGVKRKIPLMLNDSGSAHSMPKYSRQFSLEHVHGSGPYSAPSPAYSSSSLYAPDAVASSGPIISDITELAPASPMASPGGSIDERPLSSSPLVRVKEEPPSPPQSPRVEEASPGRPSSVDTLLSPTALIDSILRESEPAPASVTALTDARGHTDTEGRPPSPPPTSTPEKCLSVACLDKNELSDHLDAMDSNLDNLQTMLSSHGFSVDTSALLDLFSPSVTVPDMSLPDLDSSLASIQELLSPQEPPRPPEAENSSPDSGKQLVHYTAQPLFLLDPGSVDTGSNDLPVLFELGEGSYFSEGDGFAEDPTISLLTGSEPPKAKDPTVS
Outline: as §1

SPIC = target: T8, SPIC (Homo sapiens, UniProt Q8N5J4 1-248); conditions: protein: recombinant; tags: N-terminal GST; dsDNA, one strand shown
T8 sequence: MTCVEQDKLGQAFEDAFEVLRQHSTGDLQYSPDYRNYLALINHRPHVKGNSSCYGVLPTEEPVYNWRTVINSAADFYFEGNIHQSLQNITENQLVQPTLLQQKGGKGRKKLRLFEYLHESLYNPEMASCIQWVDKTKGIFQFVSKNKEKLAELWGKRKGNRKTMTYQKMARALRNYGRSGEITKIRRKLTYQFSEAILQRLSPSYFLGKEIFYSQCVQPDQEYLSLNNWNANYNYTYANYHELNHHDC
Outline: as §1

ELF4 = ELF4 (Homo sapiens, UniProt Q99607 1-663); conditions: protein: recombinant; tags: N-terminal GST; dsDNA, one strand shown
ELF4, sequence (Q99607 whole entry): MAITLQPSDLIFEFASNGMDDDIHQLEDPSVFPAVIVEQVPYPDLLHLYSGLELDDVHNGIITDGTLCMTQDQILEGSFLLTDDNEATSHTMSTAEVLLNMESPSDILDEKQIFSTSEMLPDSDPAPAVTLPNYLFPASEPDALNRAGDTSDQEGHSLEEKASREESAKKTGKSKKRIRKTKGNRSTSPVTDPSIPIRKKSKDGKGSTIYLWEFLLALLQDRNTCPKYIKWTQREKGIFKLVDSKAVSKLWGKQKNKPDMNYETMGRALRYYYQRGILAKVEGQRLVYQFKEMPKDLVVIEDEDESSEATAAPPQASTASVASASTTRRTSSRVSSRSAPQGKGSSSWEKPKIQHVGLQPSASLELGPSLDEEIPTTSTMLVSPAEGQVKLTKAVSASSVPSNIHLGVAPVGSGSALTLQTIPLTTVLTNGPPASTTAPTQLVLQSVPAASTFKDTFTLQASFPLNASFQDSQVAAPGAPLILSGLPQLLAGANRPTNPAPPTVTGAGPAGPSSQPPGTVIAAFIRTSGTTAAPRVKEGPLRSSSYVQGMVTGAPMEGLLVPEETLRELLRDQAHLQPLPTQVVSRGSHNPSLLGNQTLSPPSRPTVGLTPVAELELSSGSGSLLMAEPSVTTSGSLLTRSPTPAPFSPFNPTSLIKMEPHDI
Outline: as §1

ELK4 = target: T9, ELK4 (Homo sapiens, UniProt P28324-2 1-405); conditions: protein: recombinant; tags: N-terminal GST; dsDNA, one strand shown
T9 sequence: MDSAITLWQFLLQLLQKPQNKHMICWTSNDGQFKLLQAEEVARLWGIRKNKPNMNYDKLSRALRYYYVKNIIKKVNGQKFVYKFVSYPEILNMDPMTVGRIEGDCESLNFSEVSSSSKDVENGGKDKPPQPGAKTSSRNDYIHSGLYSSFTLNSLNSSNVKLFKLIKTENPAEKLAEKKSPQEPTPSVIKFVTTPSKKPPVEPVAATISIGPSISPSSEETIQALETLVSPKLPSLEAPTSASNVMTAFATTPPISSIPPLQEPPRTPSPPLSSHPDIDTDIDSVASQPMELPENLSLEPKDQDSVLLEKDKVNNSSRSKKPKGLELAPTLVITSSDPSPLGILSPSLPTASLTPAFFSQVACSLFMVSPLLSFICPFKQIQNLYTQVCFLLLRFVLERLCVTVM
Outline: as §1

ETV2 = target: T10, ETV2 (Homo sapiens, UniProt O00321 1-342); conditions: protein: recombinant; tags: N-terminal GST; dsDNA, one strand shown
T10 sequence: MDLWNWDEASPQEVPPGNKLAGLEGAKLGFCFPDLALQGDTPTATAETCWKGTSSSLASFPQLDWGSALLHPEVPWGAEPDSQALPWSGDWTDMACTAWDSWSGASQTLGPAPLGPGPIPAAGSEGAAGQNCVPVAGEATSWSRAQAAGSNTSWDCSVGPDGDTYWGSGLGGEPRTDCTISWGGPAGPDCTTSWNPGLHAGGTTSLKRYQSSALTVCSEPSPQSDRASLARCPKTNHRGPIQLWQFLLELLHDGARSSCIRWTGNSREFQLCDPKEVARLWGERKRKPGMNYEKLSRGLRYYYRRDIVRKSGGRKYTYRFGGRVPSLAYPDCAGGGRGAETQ
Outline: as §1

ELF3 = target: T11, ELF3 (Homo sapiens, UniProt P78545 1-371); conditions: protein: recombinant; tags: N-terminal GST; dsDNA, one strand shown
T11 sequence: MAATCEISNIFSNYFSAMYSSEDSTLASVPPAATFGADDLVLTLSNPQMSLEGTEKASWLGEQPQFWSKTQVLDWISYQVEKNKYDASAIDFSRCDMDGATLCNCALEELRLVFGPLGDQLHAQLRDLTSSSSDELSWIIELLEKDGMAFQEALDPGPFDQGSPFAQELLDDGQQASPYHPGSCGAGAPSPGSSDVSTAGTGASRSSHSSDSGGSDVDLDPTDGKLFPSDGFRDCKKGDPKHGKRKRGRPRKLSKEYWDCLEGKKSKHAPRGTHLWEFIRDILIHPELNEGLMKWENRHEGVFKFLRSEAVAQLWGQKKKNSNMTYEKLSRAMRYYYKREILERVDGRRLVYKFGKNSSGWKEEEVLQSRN
Outline: as §1

CRX = CRX (Homo sapiens, UniProt O43186 1-299); conditions: protein: recombinant; tags: N-terminal GST; dsDNA, one strand shown
CRX, sequence (O43186 whole entry): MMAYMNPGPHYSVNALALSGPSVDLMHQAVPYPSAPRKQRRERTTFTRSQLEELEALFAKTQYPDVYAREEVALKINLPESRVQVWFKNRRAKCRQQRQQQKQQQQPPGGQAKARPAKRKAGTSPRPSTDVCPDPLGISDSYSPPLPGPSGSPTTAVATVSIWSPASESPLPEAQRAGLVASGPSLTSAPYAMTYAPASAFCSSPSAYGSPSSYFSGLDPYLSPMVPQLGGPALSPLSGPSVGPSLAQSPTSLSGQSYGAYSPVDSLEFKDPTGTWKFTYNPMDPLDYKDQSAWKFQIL
Outline: as §1

ETV1 = ETV1 (Homo sapiens, UniProt P50549 1-477); conditions: protein: recombinant; tags: N-terminal GST; dsDNA, one strand shown
ETV1, sequence (P50549 whole entry): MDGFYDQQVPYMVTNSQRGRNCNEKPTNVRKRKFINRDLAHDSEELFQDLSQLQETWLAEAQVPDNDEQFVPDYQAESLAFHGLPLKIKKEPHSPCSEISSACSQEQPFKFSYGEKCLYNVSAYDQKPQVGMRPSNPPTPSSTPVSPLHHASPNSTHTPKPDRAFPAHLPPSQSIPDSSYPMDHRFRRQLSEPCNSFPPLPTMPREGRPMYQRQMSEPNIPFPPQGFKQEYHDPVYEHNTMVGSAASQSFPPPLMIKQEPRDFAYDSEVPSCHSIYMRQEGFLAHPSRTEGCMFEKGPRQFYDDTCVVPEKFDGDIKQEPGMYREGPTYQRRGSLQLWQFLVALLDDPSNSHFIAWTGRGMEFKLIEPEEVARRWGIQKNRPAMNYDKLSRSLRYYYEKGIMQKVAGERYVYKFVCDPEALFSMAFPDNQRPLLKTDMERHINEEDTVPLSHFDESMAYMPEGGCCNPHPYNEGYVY
Outline: as §1

## CCCGCT
FLI1
  binding signal: 1.38 fold enrichment (6-mer frequency, TF over GST control)
ELK1
  binding signal: 1.31 fold enrichment (6-mer frequency, TF over GST control)
GABPA
  binding signal: 1.34 fold enrichment (6-mer frequency, TF over GST control)
ERG
  binding signal: 1.3 fold enrichment (6-mer frequency, TF over GST control)
ELF1
  binding signal: 1.44 fold enrichment (6-mer frequency, TF over GST control)
EHF
  binding signal: 1.48 fold enrichment (6-mer frequency, TF over GST control)
SPI1
  binding signal: 1.37 fold enrichment (6-mer frequency, TF over GST control)
SPIB
  binding signal: 1.35 fold enrichment (6-mer frequency, TF over GST control)
ELK3
  binding signal: 1.35 fold enrichment (6-mer frequency, TF over GST control)
FEV
  binding signal: 1.35 fold enrichment (6-mer frequency, TF over GST control)
ETV5
  binding signal: 1.32 fold enrichment (6-mer frequency, TF over GST control)
HSF1
  binding signal: 1.26 fold enrichment (6-mer frequency, TF over GST control)
SPIC
  binding signal: 1.25 fold enrichment (6-mer frequency, TF over GST control)
ELF4
  binding signal: 1.49 fold enrichment (6-mer frequency, TF over GST control)
ELK4
  binding signal: 1.62 fold enrichment (6-mer frequency, TF over GST control)
ETV2
  binding signal: 1.16 fold enrichment (6-mer frequency, TF over GST control)
ELF3
  binding signal: 1.32 fold enrichment (6-mer frequency, TF over GST control)
CRX
  binding signal: 1.25 fold enrichment (6-mer frequency, TF over GST control)
ETV1
  binding signal: 1.44 fold enrichment (6-mer frequency, TF over GST control)
